Among the data in PubChem BioAssay (NCATS) are outcome and Potency values, retold here.

Assay [1] has as its target Beta-2 adrenergic receptor (Homo sapiens) (UniProt P07550). Nature of the assay: qHTS validation assay of beta-arrestin-biased ligands of beta2-adrenergic receptor (AID 485366). In outline: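 Tango cells (recombinant beta2-AR with recombinant beta-arrestin; recruitment releases tTA driving luciferase) were treated with compounds titrated up to 46 microM for 18 hr at 37 degrees C. Luminescence gave %Activity, and concentration-response curves were curve-classified.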
For orientation: In qHTS, concentration-response curves come from the screen itself.

The target of assay [2] is ATP-dependent 6-phosphofructokinase (Trypanosoma brucei brucei) (UniProt O15648). Put plainly: qHTS Validation Assay to Find Inhibitors of T. brucei phosphofructokinase (AID 485368). The conditions noted are these: T. brucei PFK enzyme assay, qHTS 7-point titration; at 57.5 µM (top of the series). In outline: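 Compounds (up to 57 uM, titration series) were pinned into substrate buffer, then 1.25 nM PFK added; after 45 min at room temperature, ADP product was quantified by ADP-Glo luminescence and concentration-response curves fitted.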
Chain of ATP-dependent 6-phosphofructokinase (Trypanosoma brucei brucei) (O15648 whole entry, looked up): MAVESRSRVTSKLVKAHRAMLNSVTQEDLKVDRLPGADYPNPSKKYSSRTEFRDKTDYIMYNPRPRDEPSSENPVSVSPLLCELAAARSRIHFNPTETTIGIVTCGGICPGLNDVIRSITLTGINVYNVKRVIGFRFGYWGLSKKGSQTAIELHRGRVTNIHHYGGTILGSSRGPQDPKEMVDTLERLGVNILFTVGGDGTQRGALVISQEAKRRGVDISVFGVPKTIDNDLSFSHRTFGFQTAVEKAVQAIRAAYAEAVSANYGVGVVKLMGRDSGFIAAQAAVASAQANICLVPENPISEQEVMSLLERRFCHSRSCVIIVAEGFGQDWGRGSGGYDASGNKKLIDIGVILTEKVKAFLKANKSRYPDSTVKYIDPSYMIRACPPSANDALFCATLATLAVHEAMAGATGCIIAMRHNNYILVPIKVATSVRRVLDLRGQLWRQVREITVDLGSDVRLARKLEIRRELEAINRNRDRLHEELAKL

Assay [3] in a line: Quantitative high throughput screen for delayed death inhibitors of the malarial parasite plastid, 96 hour incubation (AID 488745). Further: nearly all actives have a fitted effect of over 70% in size. Further: potency means the concentration at half of the fitted maximal effect. In outline: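 Infected erythrocytes were added to compound in Albumax-supplemented RPMI 1640 at 0.1% parasitemia and 2% hematocrit (final), incubated 96 h at 37 C under 5% CO2, then luciferase reagent was added and luminescence measured.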
In assay [4] the target is Thioredoxin reductase 1, cytoplasmic (Rattus norvegicus) (UniProt O89049). Put plainly: qHTS Assay for Substrates of Mammalian Selenoprotein Thioredoxin Reductase 1 (TrxR1) (AID 488772).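 Further: NADPH fluorescence in the first read after selenite addition and not the 8 min delta; a drop in NADPH fluorescence below the no-compound background marks a TrxR1 substrate.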 The method in brief:
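Quantitative HTS in Tris-HCl buffer at pH 7.5 with EDTA and Tween-20, using rat TrxR1, 400 uM NADPH and 400 uM selenite (final). A fall in initial NADPH fluorescence relative to background marked substrate behaviour.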

The target is the same in assay [5]. Nature of the assay: qHTS Assay for Inhibitors of Mammalian Selenoprotein Thioredoxin Reductase 1 (TrxR1) (AID 488773).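 Further: drop in NADPH fluorescence over an 8 min run after selenite addition; nearly all actives have a fitted effect of over 40% in size.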 The settings on record: Potency: inhibition. In outline: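 Steps: enzyme (90 nM) plus NADPH (400 uM final), 5 min at ~22 deg C; compound added, 15 min; selenite (400 uM final) added; fluorescence followed for 8 min. Concentration-response curves derived from the normalized delta values.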

For assay [6], the target named is M-phase phosphoprotein 8 (Homo sapiens) (UniProt Q99549). Nature of the assay: qHTS Validation Assay for Inhibitors for MPP8 Chromodomain Interactions with Methylated Histone Tails (AID 488949).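 Further: AlphaScreen signal from MPP8 chromodomain bound to biotinylated H3K9me3 peptide; top concentration of the series differs between compounds; nearly all actives have a fitted effect of over 55% in size.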 The method in brief: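 Chemiluminescent proximity assay: histidine-tag capture via nickel acceptor beads, biotin peptide via streptavidin donor beads. Protein and peptide each at 50 nM, pH 7.4, with 30 min incubations at room temperature for complex formation, compound exposure and bead binding.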
Chain of M-phase phosphoprotein 8 (Homo sapiens) (Q99549 whole entry, looked up): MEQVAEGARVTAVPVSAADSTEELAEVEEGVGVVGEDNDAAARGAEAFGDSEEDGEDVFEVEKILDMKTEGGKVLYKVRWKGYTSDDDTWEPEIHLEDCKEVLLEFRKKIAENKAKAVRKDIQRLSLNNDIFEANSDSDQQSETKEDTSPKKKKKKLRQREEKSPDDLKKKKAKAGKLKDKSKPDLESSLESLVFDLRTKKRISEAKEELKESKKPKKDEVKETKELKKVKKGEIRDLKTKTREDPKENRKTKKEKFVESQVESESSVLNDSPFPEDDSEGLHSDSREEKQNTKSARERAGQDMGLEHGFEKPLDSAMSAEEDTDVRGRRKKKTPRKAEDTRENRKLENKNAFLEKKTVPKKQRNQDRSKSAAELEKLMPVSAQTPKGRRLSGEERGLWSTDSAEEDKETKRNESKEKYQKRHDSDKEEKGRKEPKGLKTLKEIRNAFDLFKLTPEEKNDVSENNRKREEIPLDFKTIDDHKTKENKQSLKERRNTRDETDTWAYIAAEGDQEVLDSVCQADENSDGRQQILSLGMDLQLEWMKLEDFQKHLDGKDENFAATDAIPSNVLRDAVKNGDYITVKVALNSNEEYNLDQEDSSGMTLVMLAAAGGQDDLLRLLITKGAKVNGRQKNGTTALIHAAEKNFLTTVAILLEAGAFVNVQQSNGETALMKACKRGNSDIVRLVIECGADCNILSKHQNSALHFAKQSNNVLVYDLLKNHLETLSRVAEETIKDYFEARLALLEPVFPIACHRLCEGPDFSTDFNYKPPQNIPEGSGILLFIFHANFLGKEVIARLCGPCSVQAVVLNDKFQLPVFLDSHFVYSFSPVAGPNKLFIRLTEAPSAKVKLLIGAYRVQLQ

In assay [7] the target is Chromobox protein homolog 1 (Homo sapiens) (UniProt P83916). Nature of the assay: qHTS Validation Assay for Inhibitors of HP1-beta Chromodomain Interactions with Methylated Histone Tails (AID 488953).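 Further: loss of AlphaScreen luminescence from HP1-beta binding biotinylated H3K9me3 peptide; nearly all actives have a fitted effect of over 50% in size.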 The method in brief: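 50 nM HP1-beta + 50 nM biotin-H3(1-18)K9me3, PBS pH 7.4, 0.01% Tween-20, 30 min RT; compound added, 30 min RT; AlphaScreen beads 10 ug/mL final, 30 min dark; luminescence read.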
Chain of Chromobox protein homolog 1 (Homo sapiens) (P83916 whole entry, looked up): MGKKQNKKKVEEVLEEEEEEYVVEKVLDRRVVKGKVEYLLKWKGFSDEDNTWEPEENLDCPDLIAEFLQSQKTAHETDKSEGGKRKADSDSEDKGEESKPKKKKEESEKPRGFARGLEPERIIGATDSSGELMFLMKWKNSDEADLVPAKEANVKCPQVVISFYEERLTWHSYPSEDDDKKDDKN

Assay [8] deals with Methanococcus maripaludis chaperonin (MmCpn) (UniProt Q6LX38). Put plainly: High-Throughput Screening for Modulators of Cytosolic Chaperonin Activity: MmCpn Primary Screen (AID 488978). The method in brief: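 HTRF readout (320 nm excitation, 590/665 nm emission) of ADP generated by 50 nM MmCpn hydrolysing 30 uM ATP during 10 min at 37C; compound preincubated 5 min RT.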
Chain of Methanococcus maripaludis chaperonin (MmCpn) (Q6LX38 1-543): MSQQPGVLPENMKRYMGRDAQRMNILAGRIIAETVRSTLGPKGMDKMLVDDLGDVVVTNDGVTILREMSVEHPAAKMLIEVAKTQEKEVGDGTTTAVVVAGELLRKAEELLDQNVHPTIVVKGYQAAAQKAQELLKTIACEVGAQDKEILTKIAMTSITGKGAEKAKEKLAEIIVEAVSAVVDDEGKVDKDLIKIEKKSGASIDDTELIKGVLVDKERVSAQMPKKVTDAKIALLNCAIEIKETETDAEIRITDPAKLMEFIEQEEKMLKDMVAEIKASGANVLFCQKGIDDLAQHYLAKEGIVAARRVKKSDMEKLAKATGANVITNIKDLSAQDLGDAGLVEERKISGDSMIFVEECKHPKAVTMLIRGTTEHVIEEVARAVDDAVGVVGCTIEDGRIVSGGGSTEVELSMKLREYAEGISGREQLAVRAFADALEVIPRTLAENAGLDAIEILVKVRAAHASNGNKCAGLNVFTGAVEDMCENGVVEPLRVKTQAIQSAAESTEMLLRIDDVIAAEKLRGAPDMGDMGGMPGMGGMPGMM
For assay [9], the target named is Flap endonuclease 1 (Homo sapiens) (UniProt P39748). Put plainly: qHTS Validation Assay for the Inhibitors of Human Flap endonuclease 1 (FEN1) (AID 488816). The method in brief: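 Readings taken at 0 and 15 min after starting the reaction with 50 nM (final) substrate supplied the signal. Compounds had first sat with 10 nM FEN1 reagent for 15 min at room temperature. Values come from Hill-equation concentration-response fits.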
Chain of Flap endonuclease 1 (Homo sapiens) (P39748 whole entry, looked up): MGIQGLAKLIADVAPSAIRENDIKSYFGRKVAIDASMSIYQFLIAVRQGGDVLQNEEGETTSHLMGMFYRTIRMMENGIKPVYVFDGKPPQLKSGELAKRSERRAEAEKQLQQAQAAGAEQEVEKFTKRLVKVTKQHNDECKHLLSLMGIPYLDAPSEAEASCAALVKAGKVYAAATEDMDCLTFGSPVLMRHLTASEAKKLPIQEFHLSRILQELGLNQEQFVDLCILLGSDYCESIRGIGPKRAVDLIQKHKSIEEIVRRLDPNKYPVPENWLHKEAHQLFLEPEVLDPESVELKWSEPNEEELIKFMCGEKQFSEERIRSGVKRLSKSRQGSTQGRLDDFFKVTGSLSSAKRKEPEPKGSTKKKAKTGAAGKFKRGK

Structures are written as SMILES. Inconclusive results are not listed. The source made the active and inactive calls. The call rests on the fitted dose curve; in most records, active means well fitted curve in the direction sought with a large enough effect; inconclusive means small, poorly fitted or top-dose-only effect, or another doubt; inactive means no such curve, though single readings can be large; an effect the other way counts as inactive or inconclusive.

Chain of Beta-2 adrenergic receptor (Homo sapiens) (P07550 whole entry, looked up): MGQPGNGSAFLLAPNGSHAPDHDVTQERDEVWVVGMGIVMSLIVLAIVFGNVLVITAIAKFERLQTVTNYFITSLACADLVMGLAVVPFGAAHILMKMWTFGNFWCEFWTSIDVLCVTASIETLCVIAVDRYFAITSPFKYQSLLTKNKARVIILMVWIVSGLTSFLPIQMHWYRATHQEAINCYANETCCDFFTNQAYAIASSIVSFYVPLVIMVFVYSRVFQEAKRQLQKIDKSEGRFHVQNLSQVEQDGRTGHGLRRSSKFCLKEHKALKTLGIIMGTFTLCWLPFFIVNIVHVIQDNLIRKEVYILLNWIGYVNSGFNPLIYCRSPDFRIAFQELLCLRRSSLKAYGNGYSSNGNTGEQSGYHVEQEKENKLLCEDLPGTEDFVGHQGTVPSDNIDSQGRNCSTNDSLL
Chain of Thioredoxin reductase 1, cytoplasmic (Rattus norvegicus) (O89049 whole entry, looked up): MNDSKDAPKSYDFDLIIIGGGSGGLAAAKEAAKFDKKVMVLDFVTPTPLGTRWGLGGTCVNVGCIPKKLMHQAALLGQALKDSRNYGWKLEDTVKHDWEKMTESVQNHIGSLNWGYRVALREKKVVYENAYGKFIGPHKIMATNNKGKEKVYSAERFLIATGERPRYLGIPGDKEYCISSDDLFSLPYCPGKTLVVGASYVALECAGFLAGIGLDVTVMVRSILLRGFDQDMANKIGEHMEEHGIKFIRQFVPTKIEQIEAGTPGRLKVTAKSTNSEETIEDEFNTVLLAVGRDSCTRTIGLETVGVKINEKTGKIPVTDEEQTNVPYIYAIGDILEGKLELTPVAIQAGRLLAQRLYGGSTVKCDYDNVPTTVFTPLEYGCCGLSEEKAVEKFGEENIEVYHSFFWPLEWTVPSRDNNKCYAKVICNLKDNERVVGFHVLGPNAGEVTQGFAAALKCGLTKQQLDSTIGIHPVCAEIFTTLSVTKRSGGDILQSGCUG

In the case of `CCCN1CCC[C@H](c2cccc(O)c2)C1`, the outcome in assay [1], in assay [2] and in assay [4] was inactive. Further, the Potency entry in assay [3], in [5], in assay [6] and in assay [7] was “inactive” throughout.
With `Oc1ccc2c3c1O[C@H]1c4[nH]c5c(c4C[C@@]4(O)[C@@H](C2)N(CC2CC2)CC[C@]314)C[C@@]1(O)[C@H]2Cc3ccc(O)c4c3[C@@]1(CCN2CC1CC1)[C@H]5O4`, the outcome in assay [1], in assay [2], in assay [4] and in [8] was inactive. In addition, in assay [3], the Potency is 2.08 µM (active). Besides, the Potency result in [5] and in assay [6] was “inactive” throughout.
As to `CCCCc1ccc(C(=O)O)nc1`, the compound was classed as inactive in [1], in assay [2], in [4] and in assay [8]. Further, the Potency result in assay [3], in [5], in assay [9], in [6] and in assay [7] was “inactive” each time.
For `CCCN(CCC)[C@@H]1CCc2ccc(O)cc2C1`, the compound was classed as inactive in assay [1], in assay [2], in assay [4] and in assay [8]. Also, the Potency entry in [3], in [5], in assay [9], in assay [6] and in assay [7] was “inactive” each time.
On to `O=C(N[C@H]1CN2CCC1CC2)c1ccc(Cl)cc1`, for which the compound was called inactive in assay [1], in assay [2], in assay [4] and in assay [8]. The Potency entry in assay [5], in assay [9], in assay [6] and in [7] was “inactive” in each case.
Regarding `CS(=N)(=O)CC[C@H](N)C(=O)O` (stereo partly specified), the outcome in assay [1], in assay [2], in assay [4] and in assay [8] was inactive. The Potency result in assay [3], in [5], in assay [9] and in [6] was “inactive” each time.
In the case of `COc1cc(C(O)CN)ccc1O` (stereo unspecified), the call in assay [1], in [2], in [4] and in assay [8] was inactive. In addition, the Potency result in [3], in assay [5], in [9], in assay [6] and in [7] was “inactive” in each case.
With `NC(=NCCC[C@H](N)C(=O)O)N[N+](=O)[O-]`, the outcome in assay [1], in [2], in assay [4] and in [8] was inactive. The Potency entry in [5], in assay [9], in assay [6] and in assay [7] was “inactive” in each case.
With `O=C(Cc1ccc(Cl)c(Cl)c1)N1CCCCC1CN1CCCC1` (stereo unspecified), the result in assay [1], in [2], in assay [4] and in [8] was inactive. Besides, the Potency result in [5], in [9], in [6] and in [7] was “inactive” throughout.
As to `COC(=O)[C@@H](N)CCCN=C(N)N[N+](=O)[O-]`, the compound was classed as inactive in assay [1], in assay [2], in assay [4] and in assay [8]. Also, the Potency entry in assay [5], in assay [9], in assay [6] and in assay [7] was “inactive” in each case.
In the case of `NC1CC1c1ccccc1` (stereo unspecified), the outcome in [1], in assay [2] and in assay [4] was inactive. In addition, the Potency entry in assay [3], in assay [5], in assay [9], in [6] and in assay [7] was “inactive” in each case.
On to `Clc1cnc(Oc2ccc(Oc3ncc(Cl)cc3Cl)cc2)c(Cl)c1`, for which the outcome in assay [1], in [2], in assay [4] and in assay [8] was inactive. For the same compound, the Potency entry in [3], in [5], in assay [9], in assay [6] and in assay [7] was “inactive” in each case.
Consider `C[N+]1(C)C2CCC1CC(OC(=O)C(CO)c1ccccc1)C2` (stereo unspecified), for which the compound was called inactive in [1], in [2], in assay [4] and in assay [8]. Besides, the Potency entry in assay [3], in assay [5], in assay [9], in assay [6] and in assay [7] was “inactive” throughout.
Regarding `O=C(O)CC[N+](=O)[O-]`, the compound was classed as inactive in assay [1], in assay [2], in [4] and in [8]. The Potency result in [3], in assay [5], in assay [9], in assay [6] and in assay [7] was “inactive” throughout.
Consider `c1ccc(C2(c3ccccc3)CC2C2=NCCN2)cc1` (stereo unspecified), for which the call in [1], in assay [2], in [4] and in [8] was inactive. Also, the Potency result in [5], in assay [9], in assay [6] and in assay [7] was “inactive” in each case.
For the compound `CN1C2CCC1CC(OC(=O)c1cc(Cl)cc(Cl)c1)C2` (stereo unspecified), the compound was classed as inactive in [1], in assay [2] and in [8]. The Potency entry in assay [5], in assay [9], in [6] and in [7] was “inactive” throughout.
As to `CCCN1CCO[C@@H]2c3cc(O)ccc3OC[C@H]21`, the outcome in [1], in assay [2], in assay [4] and in [8] was inactive. Moreover, the Potency result in assay [3], in assay [5], in assay [9], in assay [6] and in assay [7] was “inactive” in each case.
For `C[C@]12CCC3C(CC[C@H]4C[C@H](O)CC[C@]34C)C1CC[C@@H]2C(=O)CO` (stereo partly specified), the compound was classed as inactive in [1], in assay [2], in assay [4] and in [8]. Besides, the Potency entry in assay [5], in assay [9], in assay [6] and in [7] was “inactive” throughout.
Take `NC(CP(=O)(O)O)C(=O)O` (stereo unspecified): the compound was called inactive in [1], in assay [2], in assay [4] and in [8]. Also, the Potency entry in [3], in [5], in assay [9], in [6] and in [7] was “inactive” in each case.
On to `CNCCc1c[nH]c2ccc(O)cc12`, for which the call in [1], in assay [2], in assay [4] and in [8] was inactive. Moreover, the Potency result in [5], in assay [9] and in [6] was “inactive” in each case.
As to `NC(CCP(=O)(O)O)C(=O)O` (stereo unspecified), the compound was called inactive in assay [1], in [2], in assay [4] and in assay [8]. Further, the Potency entry in [3], in assay [5], in assay [9], in assay [6] and in assay [7] was “inactive” each time.
In the case of `O=C(O)Cc1cnc[nH]1`, the call in assay [1], in assay [2], in assay [4] and in assay [8] was inactive. In addition, the Potency result in assay [3], in assay [5], in assay [9] and in [6] was “inactive” each time.
For the compound `C[C@@H](N)Cc1cnc[nH]1`, the call in assay [1], in assay [2], in assay [4] and in [8] was inactive. Besides, the Potency result in assay [3], in assay [5], in assay [9], in assay [6] and in assay [7] was “inactive” throughout.
For `O=C(O)[C@@H]1CCN1`, the result in assay [1], in assay [2], in assay [4] and in assay [8] was inactive. Further, the Potency result in assay [3], in assay [5], in assay [9], in assay [6] and in assay [7] was “inactive” each time.
`CC[C@@]1(O)C(=O)OCc2c1cc1n(c2=O)Cc2cc3ccccc3nc2-1`: the compound was classed as inactive in assay [1], in assay [2], in assay [4] and in assay [8]. In addition, the Potency in assay [3] was 1.47 µM (active). Moreover, the Potency entry in assay [5], in assay [9] and in [6] was “inactive” each time.
In the case of `C[C@@H]1O[C@H](C[N+](C)(C)C)C[C@H]1O`, the compound was classed as inactive in assay [1], in assay [2], in [4] and in assay [8]. For the same compound, the Potency result in assay [3], in assay [5], in [9], in assay [6] and in [7] was “inactive” throughout.
